Test results as given in PubChem BioAssay (NCATS).
Records with an inconclusive call do not appear. Entries that show only a call come without a potency. Calls of active or inactive are those of the source. Unless noted, calls follow the shape of the dose curve; as a rule, active = well fitted curve in the direction sought with a large enough effect; inconclusive = small, poorly fitted or top-dose-only effect, or another doubt; inactive = no such curve, though single readings can be large; an effect the other way counts as inactive or inconclusive.

Key:
[1] = molecular target: Mitogen-activated protein kinase 10 (Mus musculus) (UniProt Q61831); test: JNK3 AlphaScreen Assay (AID 530; active = well fitted curve in either direction with a large enough effect, not every such curve was filed as active;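 also: kinase came from lysate of stimulated human HepG2 cells; signal reports phosphorylation of biotinylated GST-cJun 1-79 at Ser73 with 10 µM ATP; series mostly up to about 57 µM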)
Summary of the method: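 Phosphorylation of biotinylated GST-cJun(1-79) at Ser73 is measured by AlphaScreen proximity luminescence. Enzyme is JNK3 in HepG2 lysates activated with interleukin-1beta and tumor necrosis factor alpha; ATP is 10 uM final.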

[2] = molecular target: 3',5'-cyclic-AMP phosphodiesterase 4B (Homo sapiens) (UniProt Q07343); test: qHTS Assay for Inhibitors of PDE-IV (AID 607; active = well fitted activation curve with a large enough effect in the main read-out, with a control signal flat, not every such curve was filed as active)
3',5'-cyclic-AMP phosphodiesterase 4B (Homo sapiens), sequence (Q07343 whole entry, looked up): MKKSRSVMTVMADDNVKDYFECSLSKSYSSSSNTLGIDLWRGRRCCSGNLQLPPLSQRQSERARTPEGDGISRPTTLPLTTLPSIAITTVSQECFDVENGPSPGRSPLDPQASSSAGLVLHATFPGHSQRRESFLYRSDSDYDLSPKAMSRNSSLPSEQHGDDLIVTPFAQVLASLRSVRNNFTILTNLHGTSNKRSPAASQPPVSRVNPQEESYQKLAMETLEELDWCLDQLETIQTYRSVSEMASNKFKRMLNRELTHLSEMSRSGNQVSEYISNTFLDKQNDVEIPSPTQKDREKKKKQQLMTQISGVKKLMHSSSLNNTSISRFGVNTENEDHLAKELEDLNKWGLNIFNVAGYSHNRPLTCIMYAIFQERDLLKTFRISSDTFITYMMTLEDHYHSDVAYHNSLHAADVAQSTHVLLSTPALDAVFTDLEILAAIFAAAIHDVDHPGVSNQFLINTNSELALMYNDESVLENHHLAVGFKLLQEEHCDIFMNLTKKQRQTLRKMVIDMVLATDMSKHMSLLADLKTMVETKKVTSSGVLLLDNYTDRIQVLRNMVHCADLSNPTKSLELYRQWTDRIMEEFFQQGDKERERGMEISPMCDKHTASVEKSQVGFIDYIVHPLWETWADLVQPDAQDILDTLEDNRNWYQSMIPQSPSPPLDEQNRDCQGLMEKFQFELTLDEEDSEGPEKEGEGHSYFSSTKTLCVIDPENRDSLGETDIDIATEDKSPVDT
Summary of the method: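 ACTOne HEK293 cells carry a modified cAMP-gated CNG channel and express endogenous PDE4; plated 1000 cells/well, compounds up to 22.9 uM final. Membrane-potential dye fluorescence (ex 535/em 590) was read; parental cells received 10 uM forskolin + 100 uM RO 20-1724.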

[3] = molecular target: Cytochrome P450 3A4 (Homo sapiens) (UniProt P08684); test: qHTS Assay for Inhibitors and Substrates of Cytochrome P450 3A4 (AID 884); also: nearly all actives have a fitted effect of over 50% in size; also: potency is read from the fitted curve at half-maximal effect
Cytochrome P450 3A4 (Homo sapiens), sequence (P08684 whole entry, looked up): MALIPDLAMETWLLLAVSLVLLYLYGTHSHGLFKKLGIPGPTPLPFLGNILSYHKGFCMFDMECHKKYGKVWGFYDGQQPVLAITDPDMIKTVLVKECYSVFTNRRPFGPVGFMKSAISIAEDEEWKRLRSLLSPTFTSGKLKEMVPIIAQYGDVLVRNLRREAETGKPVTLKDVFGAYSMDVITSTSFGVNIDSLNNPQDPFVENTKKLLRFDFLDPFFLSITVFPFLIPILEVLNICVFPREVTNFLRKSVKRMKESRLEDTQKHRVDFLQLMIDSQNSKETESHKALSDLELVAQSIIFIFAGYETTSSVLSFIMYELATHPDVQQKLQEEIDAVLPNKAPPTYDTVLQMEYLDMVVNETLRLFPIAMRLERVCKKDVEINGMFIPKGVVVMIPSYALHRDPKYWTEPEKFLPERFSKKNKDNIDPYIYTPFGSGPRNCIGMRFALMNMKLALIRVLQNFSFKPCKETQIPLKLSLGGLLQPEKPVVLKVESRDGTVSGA
Summary of the method: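 Luminescent readout of luciferin produced by CYP3A4 (20 nM) dealkylation of Luciferin-PPXE, 25 uM (its KM). NADPH-driven reaction ran 60 min at RT after 10 min compound preincubation; data scaled to 57 uM ketoconazole as 100% inhibition.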

[4] = molecular target: Cytochrome P450 3A4 (Homo sapiens) (UniProt P08684); test: qHTS Assay for Activators of Cytochrome P450 3A4 (AID 885); also: nearly all actives have a fitted effect of over 65% in size
Summary of the method: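 CYP3A4 activity: Luciferin-PPXE O-dealkylation, 25uM substrate, 200mM KPO4, RT throughout. Read-out is luciferase luminescence; higher values reflect activation.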

[5] = molecular target: Cytochrome P450 2C19 (Homo sapiens) (UniProt P33261); test: qHTS Assay for Inhibitors and Substrates of Cytochrome P450 2C19 (AID 899); also: potency is read from the fitted curve at half-maximal effect; nearly all actives have a fitted effect of over 60% in size
Cytochrome P450 2C19 (Homo sapiens), sequence (P33261 whole entry, looked up): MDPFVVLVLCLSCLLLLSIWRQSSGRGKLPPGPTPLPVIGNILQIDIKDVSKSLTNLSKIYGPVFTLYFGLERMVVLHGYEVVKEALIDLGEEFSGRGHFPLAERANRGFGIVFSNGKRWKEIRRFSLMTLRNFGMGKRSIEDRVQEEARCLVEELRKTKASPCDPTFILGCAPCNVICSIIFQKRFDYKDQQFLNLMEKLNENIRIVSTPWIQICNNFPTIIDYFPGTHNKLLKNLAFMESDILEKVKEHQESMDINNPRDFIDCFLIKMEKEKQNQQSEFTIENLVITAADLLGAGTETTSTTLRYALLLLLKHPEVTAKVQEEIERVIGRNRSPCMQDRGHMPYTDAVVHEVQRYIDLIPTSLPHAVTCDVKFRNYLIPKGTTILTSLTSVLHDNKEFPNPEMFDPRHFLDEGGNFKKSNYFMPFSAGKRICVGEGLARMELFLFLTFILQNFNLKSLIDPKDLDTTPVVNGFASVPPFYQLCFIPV
Summary of the method: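 NADPH-dependent conversion of Luciferin-H EGE (10uM, at KM) by 5nM enzyme in 50mM KPO4, 60 min at 37C following 10 min compound preincubation. Stopped with luciferin detection buffer; luminescence read after 20 min.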

[6] = molecular target: Cytochrome P450 2C9 (Homo sapiens) (UniProt P11712); test: qHTS Assay for Inhibitors and Substrates of Cytochrome P450 2C9 (AID 883); also: potency is read from the fitted curve at half-maximal effect; nearly all actives have a fitted effect of over 60% in size
Cytochrome P450 2C9 (Homo sapiens), sequence (P11712 whole entry, looked up): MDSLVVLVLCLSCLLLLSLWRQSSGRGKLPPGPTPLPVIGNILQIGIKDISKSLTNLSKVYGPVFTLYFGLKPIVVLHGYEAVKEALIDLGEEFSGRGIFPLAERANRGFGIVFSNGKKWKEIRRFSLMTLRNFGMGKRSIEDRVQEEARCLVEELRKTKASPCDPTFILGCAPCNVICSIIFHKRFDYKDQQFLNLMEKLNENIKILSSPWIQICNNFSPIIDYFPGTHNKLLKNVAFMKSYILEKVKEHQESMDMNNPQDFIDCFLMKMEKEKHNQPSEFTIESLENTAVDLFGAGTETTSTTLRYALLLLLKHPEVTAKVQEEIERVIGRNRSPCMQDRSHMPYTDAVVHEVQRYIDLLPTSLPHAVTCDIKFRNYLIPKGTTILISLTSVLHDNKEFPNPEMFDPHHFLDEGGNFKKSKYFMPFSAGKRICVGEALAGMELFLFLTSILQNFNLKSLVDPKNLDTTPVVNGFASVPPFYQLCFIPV
Summary of the method: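 A luminogenic readout tracked human CYP2C9 (10nM) converting deoxyluciferin (100uM, at KM) in 25mM KPO4 during 60 min at 37C with regenerated NADPH. Values normalized to 57uM sulphaphenazole as complete inhibition.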

C[C@H](CO)NC(=O)[C@H](C)[C@@H]1C[C@@]1(C)[C@@H](NC(=O)OCc1ccccc1)c1ccccc1
outcome [1]: inactive
outcome [2]: inactive
Potency [3]: 5.01 µM (active)
Potency [4]: inactive

CCC/C=C(\CCC)C(NS(C)(=O)=O)c1ccccc1 (centres undefined)
outcome [1]: inactive
outcome [2]: inactive
Potency [4]: inactive
Potency [5]: 7.94 µM (active)

COC(=O)[C@@]1(Cc2ccccc2)[C@H]2c3cc(C(=O)N(C)C)n(Cc4c(CO)[nH]cc(C)c4=O)c3C[C@H]2CN1C(=O)c1ccccc1
outcome [1]: inactive
outcome [2]: inactive
Potency [6]: 0.631 µM (active)
Potency [3]: 1.58 µM (active)
Potency [4]: inactive
Potency [5]: 3.16 µM (active)

COCCNC(=O)C1(C)C=CCN1C(C)=O (centres undefined)
outcome [1]: inactive
Potency [3]: inactive

CCCn1c(C)nc2c(NCCCN(C)C)nc(C)nc21
outcome [1]: inactive
Potency [3]: inactive

COC(=O)[C@@]1(Cc2ccc(OC)cc2)[C@@H]2[C@@H](CC(=O)[C@H]2CC(=O)C(=O)N(C)C)CN1C(=O)c1ccccc1
outcome [1]: inactive
outcome [2]: inactive
Potency [4]: inactive

COC(=O)[C@@]1(Cc2ccc(F)cc2)[C@H]2c3cc(C(=O)N4CCCC4)n(Cc4ccc(S(C)(=O)=O)cc4)c3C[C@H]2CN1C(=O)c1ccccc1
outcome [1]: inactive
outcome [2]: inactive
Potency [4]: inactive

CCCC[C@@H]1C[C@H]1C(NC(=O)c1cccnc1)c1ccc(-c2ccccc2)cc1 (some centres undefined)
outcome [1]: inactive
Potency [6]: 5.01 µM (active)
Potency [4]: inactive

CNC(=O)C1(C)C=CCN1C(=O)OC (centres undefined)
outcome [1]: inactive
Potency [3]: inactive

CO[C@H]1OC[C@@]2(C)[C@@H]3C4=C(CN2C(=O)OC(C)(C)C)[C@H](C)[C@H](CO)[C@H](CO)[C@H]4CC[C@H]13
outcome [1]: inactive
outcome [2]: inactive
Potency [4]: inactive

COC(=O)CCCCCN1C(=O)NC(c2ccc(-c3ccccc3)cc2)C(C(=O)OCc2ccccc2)=C1C (centres undefined)
outcome [1]: inactive
Potency [3]: inactive

CNC(=O)C1(CC(C)C)C=CCN1C(=O)c1ccccc1 (centres undefined)
outcome [1]: inactive
Potency [3]: inactive

CC(Cc1ccccc1)C(=O)Nc1ccccc1 (centres undefined)
outcome [1]: inactive
Potency [3]: inactive

CC(C)(C)NC(=O)C(c1ccc(I)cc1)N(CCN1CCOCC1)C(=O)CCCNC(=O)c1ccccc1 (centres undefined)
outcome [1]: inactive
Potency [3]: 3.98 µM (active)
Potency [4]: inactive

CC(=O)N1[C@H](Cc2ccccc2)C=C[C@]1(C)C(=O)O
outcome [1]: inactive
Potency [3]: inactive

CC1(C(=O)NCc2ccccn2)C=CCN1C(=O)c1ccccc1 (centres undefined)
outcome [1]: inactive
Potency [3]: inactive

COC(=O)N1[C@H](C)C=C[C@]1(Cc1ccccc1)C(=O)O
outcome [1]: inactive
Potency [3]: inactive

CCCn1c(C)nc2c(NCCO)nc(C)nc21
outcome [1]: inactive
Potency [3]: inactive

COC(=O)c1ccc(C(NC(=O)OCc2ccccc2)/C(F)=C/[C@@H](C)C(=O)NCCc2c[nH]c3ccc(OC)cc23)cc1 (some centres undefined)
outcome [1]: inactive
Potency [3]: 1.26 µM (active)

COC(=O)N1CC=CC1(C)C(=O)NCC1CC1 (centres undefined)
outcome [1]: inactive
Potency [3]: inactive

COC(=O)N1[C@H](C)C=C[C@]1(Cc1ccccc1)C(=O)OC
outcome [1]: inactive
Potency [3]: inactive

CNC(=O)C1(CC(C)C)C=CCN1C(C)=O (centres undefined)
outcome [1]: inactive
Potency [3]: inactive

CCCCCCN(C(=O)CCCCCN1C(=O)NC(c2ccc(-c3ccccc3)cc2)C(C(=O)OCc2ccccc2)=C1C)C(C(=O)NCCCC)c1ccc(OCC(=O)OC)cc1 (centres undefined)
outcome [1]: inactive
Potency [3]: 10 µM (active)
Potency [4]: inactive

COC(=O)c1ccc(C(NC(=O)OCc2ccccc2)/C(=C/[C@@H](C)C(=O)Nc2ccccc2)c2cccnc2)cc1 (some centres undefined)
outcome [1]: inactive
Potency [3]: 1.58 µM (active)
Potency [4]: inactive

CCCCCCN(C(=O)CCCCCN1C(=O)NC(C2CC2)C(C(=O)OCc2ccccc2)=C1C)C(C(=O)NCCCC)c1ccc(OCC(=O)OC)c(C(=O)OC)c1 (centres undefined)
outcome [1]: inactive
Potency [3]: 3.98 µM (active)
Potency [4]: inactive

CC1=C(C(=O)OCc2ccccc2)C(c2cccc([N+](=O)[O-])c2)NC(=O)N1CCCCCC(=O)O (centres undefined)
outcome [1]: inactive
Potency [3]: inactive

COC(=O)c1ccc(C(NC(=O)OCc2ccccc2)/C(=C/[C@@H](C)C(=O)NCc2cc(C)n(C)n2)c2cccnc2)cc1 (some centres undefined)
outcome [1]: inactive
Potency [3]: inactive

COC(=O)C1(C)C=CCN1C(=O)c1ccccc1 (centres undefined)
outcome [1]: inactive
Potency [3]: inactive

COC(=O)N1[C@H](C)C=C[C@]1(Cc1ccccc1)C(=O)NCCCNc1ncc(C(F)(F)F)cc1Cl
outcome [1]: inactive
Potency [3]: 6.31 µM (active)
Potency [4]: inactive

COC(=O)N1[C@H](Cc2ccccc2)C=C[C@]1(C)C(=O)O
outcome [1]: inactive
Potency [3]: inactive

CC(=O)N1CC=CC1(CC(C)C)C(=O)O (centres undefined)
outcome [1]: inactive
Potency [3]: inactive

COC(=O)c1ccc(C(NC(=O)OCc2ccccc2)/C(C)=C/[C@@H](C)C(=O)N[C@@H](CO)Cc2ccccc2)cc1 (some centres undefined)
outcome [1]: inactive
Potency [3]: 3.16 µM (active)
Potency [4]: inactive

CCCCCCN(C(=O)CCCCCN1C(=O)NC(c2ccc3ccccc3c2)C(C(=O)OCc2ccccc2)=C1C)C(C(=O)NCCCC)c1ccc(OCC(=O)OC)c(C(=O)OC)c1 (centres undefined)
outcome [1]: inactive
Potency [3]: 2.51 µM (active)
